Measured values: PubChem BioAssay AID2315 (National Center for Advancing Translational Sciences (NCATS), 2010)
About 27,000 (9.3%) of roughly 290,000 compounds were called active. Rule as the data show it: active = inhibition mostly above about 28% (no sharp cut-off); inactive = mostly below about 43%. The sample as a whole holds a higher share of actives than the screen did.

Assay: A qHTS for Small Molecule Inhibitors of Shiga Toxin; as to inhibition: 0% is about no effect
Conditions: Vero cells, Shiga toxin protein synthesis inhibition reporter; at 38.7 µM, stronger effect = higher value

| Compound | inhibition |
| --- | --- |
| CC(C)(C)OC(=O)N1CCC(C(=O)NNC(=O)c2ccc(Cl)cc2Cl)CC1 | 5.93% (inactive) |
| CNC(=O)C1CCN(S(=O)(=O)c2c(C)noc2/C=C/c2cccc(C)c2)CC1 | -9.45% (inactive) |
| c1csc(-c2nc(-c3ccncc3)no2)c1 | 58.2% (active) |
| COc1ccc(C(=O)Nc2ccccc2C(=O)NCc2ccco2)cc1 | 55.1% (active) |
| CCCn1c2ccccc2c2cnn(CC(=O)NCCCN3CCCCC3CC)c(=O)c21 (centres undefined) | -4.97% (inactive) |
| Cc1cccc(-n2c(O)c(C=Nc3ccccc3N)c(=O)[nH]c2=O)c1 | 57% (active) |
| COc1ccccc1N(CC(=O)Nc1ccccc1C(=O)N1CCCC1)S(C)(=O)=O | -2.57% (inactive) |
| CCOc1cc(/C=N/O)ccc1OCc1ccccc1F | 40.7% (active) |
| COC(=O)C1(C)NC(c2ccc(C)cc2)C2C(=O)N(c3ccc(F)cc3)C(=O)C21 (centres undefined) | -13.6% (inactive) |
| Brc1ccc(C2=NCCC(c3ccccc3)O2)cc1 (centres undefined) | inactive |
| COc1ccc(NC(=S)N2CCC(NC(=O)c3cccc(F)c3)CC2)cc1 | -12.4% (inactive) |
| COc1cc(SC)ccc1C(=O)Nc1nc(C)cs1 | -19.5% (inactive) |
| CCOC(=O)N1CCN(Cc2nc3cc(NC(C)=O)ccc3n2C)CC1 | -4.25% (inactive) |
| O=C(Nc1cccnc1)c1cc([N+](=O)[O-])ccc1Cl | -2.48% (inactive) |
| Cc1ccc(OCC(=O)NCCCNC(=O)c2cccnc2)cc1C | -10.2% (inactive) |
| CCOC(=O)NC(=O)/C(C#N)=C\c1ccccc1 | -2.62% (inactive) |
| C[n+]1cc(-c2ccccc2)oc1-c1ccccc1 | 88.6% (active) |
| Cn1cc(S(=O)(=O)Nc2ccc(Cl)cc2Cl)c(=O)n(C)c1=O | -4.85% (inactive) |
| C[C@@H]1CC[C@@]2(OC1)O[C@H]1C[C@H]3[C@@H]4CC=C5C[C@@H](O)[C@H](O)C[C@]5(C)C4CC[C@]3(C)[C@H]1[C@@H]2C (some centres undefined) | -6.76% (inactive) |
| CCOc1ccc2nc(/N=C/c3nc(-c4ccccc4)oc3O)sc2c1 | -1.97% (inactive) |
| CC(C(=O)NCCc1ccc(S(N)(=O)=O)cc1)N1C(=O)CC(C)(C)Sc2ccccc21 (centres undefined) | -10.5% (inactive) |
| Cc1ccc(S(=O)(=O)NCC(=O)Nc2ccc3c(c2)OCCO3)cc1 | -18.4% (inactive) |
| CCn1c(SCC(=O)Nc2nc3ccc(OC)cc3s2)nnc1-c1ccoc1C | 56.7% (inactive) |
| Cc1ccc(Nc2nc(N3CCOCC3)nc(N3CCOCC3)n2)cc1Cl | 5.42% (inactive) |
| Nc1ccccc1C(=O)NC1CCCCNC1=O (centres undefined) | 2.5% (inactive) |
| Fc1ccc2nc(Nc3nc4c(s3)CCCC4)sc2c1 | 72.1% (active) |
| O=C(NCc1ccccn1)c1cc(Br)ccc1Cl | 29.6% (inactive) |
| O=C(Cn1ncc2c3ccccc3n(Cc3ccccc3)c2c1=O)NCc1ccccn1 | 16.1% (inactive) |
| CN(CC(=O)O)S(=O)(=O)c1ccc2oc3ccccc3c2c1 | -10.6% (inactive) |
